Experimental findings from PubChem BioAssay are described below.

A number with no mark means an inactive call. For some of these results: Measured potencies and affinities stand elsewhere. Calls of active or inactive are those of the source. Unless noted, the rule behind the calls is not given here.

Assay [1] can be described thus: antimalarial activity against Dd2 strain (AID 2302;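 active = growth inhibition above 50% at the single 2 µM test dose, taken to imply half-maximal potency below 2 µM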;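 note: 0% = DMSO untreated growth and 100% = chloroquine plus artemisinin killed control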). To be noted: P. falciparum Dd2 in RBCs, LDH growth readout, 72 h; at 2 µM; hits give high values.
Assay [2] is described as follows: HepG2 cytotoxicity, primary screen, cytotoxicity control for P. falciparum antimalarial project, cell-based, ATP luminescence (AID 2303;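 active = inhibition above 50%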;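 note: 0% = DMSO wells and 100% = digitonin-killed cells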). Particulars: HepG2 viability, 24-48 h, at 10 µM, hits give high values.
Assay [3] deals with L-lactate dehydrogenase (Plasmodium falciparum (isolate CDC / Honduras)) (UniProt Q27743). The experiment in a line: PfLDH activity inhibition – cell lysate, 3D7 strain, counter-screen for P. falciparum growth inhibition project (AID 2304).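 Note: 0% = vehicle and 100% = reference inhibitor.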 To be noted: P. falciparum 3D7 crude extract, LDH APAD/NBT absorbance; at 2 µM; hits give high values.
Chain of L-lactate dehydrogenase (Plasmodium falciparum (isolate CDC / Honduras)) (Q27743 whole entry, looked up): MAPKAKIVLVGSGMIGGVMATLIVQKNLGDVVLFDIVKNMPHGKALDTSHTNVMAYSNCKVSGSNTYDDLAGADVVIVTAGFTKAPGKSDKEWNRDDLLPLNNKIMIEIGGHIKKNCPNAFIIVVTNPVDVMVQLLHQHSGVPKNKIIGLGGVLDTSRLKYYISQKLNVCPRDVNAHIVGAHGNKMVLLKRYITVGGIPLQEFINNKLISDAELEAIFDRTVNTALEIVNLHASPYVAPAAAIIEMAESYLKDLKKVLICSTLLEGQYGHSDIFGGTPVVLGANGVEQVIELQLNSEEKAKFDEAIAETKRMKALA
Assay [4] in a line: inhibition of 3D7 malaria parasite growth – strain 3D7 (AID 2306).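 Note: 0% = DMSO wells and 100% = chloroquine plus artemisinin control wells.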 To be noted: P. falciparum 3D7 erythrocytic growth, LDH absorbance, 72 h; at 2 µM; hits give high values.
The target in assay [5] is Calcium-dependent protein kinase 1 (Plasmodium falciparum (isolate 3D7)) (UniProt P62344). The experiment in a line: PfCDPK1 kinase inhibitors, biochemical, TCAMS library (AID 1159585; cut-off not given, nearly all actives have IC50 up to about 0.98 µM;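 note: inhibitors leave more ATP so luminescence rises with inhibition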). To be noted: recombinant PfCDPK1, Kinase-Glo ATP depletion luminescence. (Kinase-Glo reads ATP consumption through a luciferase reaction.)
Chain of Calcium-dependent protein kinase 1 (Plasmodium falciparum (isolate 3D7)) (P62344 whole entry, looked up): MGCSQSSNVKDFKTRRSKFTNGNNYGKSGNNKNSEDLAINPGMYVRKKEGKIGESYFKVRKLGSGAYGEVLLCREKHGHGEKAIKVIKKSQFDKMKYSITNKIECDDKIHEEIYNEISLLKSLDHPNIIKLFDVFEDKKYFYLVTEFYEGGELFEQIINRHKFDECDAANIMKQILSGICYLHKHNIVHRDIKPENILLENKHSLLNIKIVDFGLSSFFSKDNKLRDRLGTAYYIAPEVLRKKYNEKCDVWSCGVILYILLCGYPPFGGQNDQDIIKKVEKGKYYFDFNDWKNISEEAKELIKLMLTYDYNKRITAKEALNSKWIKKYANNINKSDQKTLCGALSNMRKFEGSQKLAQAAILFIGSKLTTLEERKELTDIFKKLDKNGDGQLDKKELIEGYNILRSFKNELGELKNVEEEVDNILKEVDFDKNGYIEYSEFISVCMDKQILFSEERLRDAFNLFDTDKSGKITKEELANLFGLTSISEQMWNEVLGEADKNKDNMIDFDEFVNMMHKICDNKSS
Assay [6] addresses Plasmodium falciparum protein kinase 6 (PK6, PF3D7_1337100) (UniProt Q8IDW1). As to the kind of experiment: PfPK6 kinase inhibitors, biochemical, TCAMS library (AID 1159586). To be noted: recombinant PfPK6, Kinase-Glo ATP depletion luminescence.
In assay [7] the target is Protein kinase 7 (PK7), Plasmodium falciparum 3D7 (PF3D7_0213400) (UniProt Q7YTF7). The experiment in a line: inhibition of Plasmodium PK7 catalytic activity – biochemical, TCAMS antimalarial set, Kinase-Glo luminescence (AID 1159587). To be noted: recombinant PfPK7, Kinase-Glo ATP depletion luminescence.
Chain of Protein kinase 7 (PK7), Plasmodium falciparum 3D7 (PF3D7_0213400) (Q7YTF7 1-343): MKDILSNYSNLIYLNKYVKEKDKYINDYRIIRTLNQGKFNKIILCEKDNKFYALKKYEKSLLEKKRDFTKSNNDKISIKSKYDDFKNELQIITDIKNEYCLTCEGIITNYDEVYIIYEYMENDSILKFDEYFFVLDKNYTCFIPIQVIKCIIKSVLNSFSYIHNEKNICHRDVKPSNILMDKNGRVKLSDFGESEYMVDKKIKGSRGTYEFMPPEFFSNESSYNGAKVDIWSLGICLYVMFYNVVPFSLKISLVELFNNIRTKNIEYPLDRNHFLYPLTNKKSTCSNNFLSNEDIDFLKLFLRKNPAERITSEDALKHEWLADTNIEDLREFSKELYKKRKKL
Assay [8] addresses Calcium-dependent protein kinase 4 (Plasmodium falciparum (isolate 3D7)) (UniProt Q8IBS5). The experiment in a line: PfCDPK4 kinase inhibitors, biochemical, TCAMS library (AID 1159588; cut-off not given, nearly all actives have IC50 up to about 0.91 µM). To be noted: recombinant PfCDPK4, Kinase-Glo ATP depletion luminescence.

Chain of Calcium-dependent protein kinase 4 (Plasmodium falciparum (isolate 3D7)) (Q8IBS5 whole entry, looked up): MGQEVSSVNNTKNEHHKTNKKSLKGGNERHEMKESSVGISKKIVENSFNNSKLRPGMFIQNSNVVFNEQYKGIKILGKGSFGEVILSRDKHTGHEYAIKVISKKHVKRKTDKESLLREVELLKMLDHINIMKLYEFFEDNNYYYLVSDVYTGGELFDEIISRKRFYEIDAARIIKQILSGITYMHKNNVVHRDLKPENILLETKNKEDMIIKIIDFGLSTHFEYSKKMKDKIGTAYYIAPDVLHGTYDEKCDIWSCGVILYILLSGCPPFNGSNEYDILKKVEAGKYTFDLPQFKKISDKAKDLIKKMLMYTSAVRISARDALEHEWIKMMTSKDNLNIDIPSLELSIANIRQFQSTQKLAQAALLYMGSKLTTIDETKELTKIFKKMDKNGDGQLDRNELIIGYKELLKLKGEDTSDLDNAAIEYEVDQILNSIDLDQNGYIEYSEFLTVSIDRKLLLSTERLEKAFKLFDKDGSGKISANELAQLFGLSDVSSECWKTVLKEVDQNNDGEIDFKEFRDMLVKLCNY
Chain of Plasmodium falciparum protein kinase 6 (PK6, PF3D7_1337100) (Q8IDW1 1-305): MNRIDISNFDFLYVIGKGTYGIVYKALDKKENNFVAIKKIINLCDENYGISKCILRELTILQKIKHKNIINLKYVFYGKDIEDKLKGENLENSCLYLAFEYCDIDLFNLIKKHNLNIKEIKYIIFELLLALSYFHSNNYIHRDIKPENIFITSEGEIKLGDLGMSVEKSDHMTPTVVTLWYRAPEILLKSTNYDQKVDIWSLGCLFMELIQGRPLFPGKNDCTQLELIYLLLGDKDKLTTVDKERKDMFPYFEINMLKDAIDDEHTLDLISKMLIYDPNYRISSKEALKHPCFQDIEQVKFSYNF

Turning to `O=C(Nc1ccc(Cn2ncc(N3CCCNCC3)c(Cl)c2=O)cc1)Nc1ccc(F)cc1[N+](=O)[O-]`, the growth inhibition is -3% in assay [1] and 90% (active) in assay [4]. Moreover, the figures for the inhibition in assay [2] and in assay [3] were 11% and -4%, respectively. In addition, the outcome in assay [5], in assay [6], in assay [7] and in assay [8] was inactive.

As to `CC(=O)C1=NN(c2ccc(C)cc2)C(c2cccs2)N1c1ccccc1` (stereo not given), the results for the growth inhibition in assay [1] and in assay [4] were 64% (active) and 89% (active), respectively. The inhibition in assay [2] and in assay [3] was -4% in each case. Also, the result in assay [5], in assay [6], in assay [7] and in assay [8] was inactive.

As for `COc1cc(Cc2cnc(N)nc2N)cc(OCCCCCC(N)=O)c1OC`, the figures for the growth inhibition in assay [1] and in assay [4] were -3% and 90% (active), respectively. Also, the inhibition (in general, the drop in the measured response relative to a control, in per cent) in assay [2] is -33%; in assay [3], 0%. For the same compound, the result in assay [5], in assay [6], in assay [7] and in assay [8] was inactive.

`Cc1ccccc1NC1=NC(=S)N(c2cccc(C(F)(F)F)c2)C12CCC(C(C)(C)C)CC2` (stereo not given): the growth inhibition in assay [1] was 25%; in assay [4], 95% (active). In addition, the figures for the inhibition in assay [2] and in assay [3] were 9% and 5%, respectively. Moreover, the result in assay [5], in assay [6], in assay [7] and in assay [8] was inactive.

Regarding `N=c1n(CCN2CCCCC2)c2ccccc2n1CC(O)c1ccc(Cl)c(Cl)c1` (stereo not given), the growth inhibition in assay [1] and in assay [4] was 97% (active) each time. The inhibition in assay [2] is 50% (active); in assay [3], -2%. The result in assay [5], in assay [6], in assay [7] and in assay [8] was inactive.
